FAK inh – FAK kinase inhibitors, primary screen, biochemical | biochemical FAK kinase activity assay | inhibition, %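 (tested at 7 µM)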 | hit rate 0.84% among 97,000; in the data active = inhibition above about 19%;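 also: 0% = DMSO and 100% = reference compound high control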
ERb SRC1 inh – inhibitors of ERβ-SRC1 coactivator interaction, primary screen, biochemical, TR-FRET, ERβ LBD, SRC-1 peptide | Estrogen receptor beta (Homo sapiens), Q92731 | TR-FRET ER-beta LBD / SRC1-Cy5 peptide binding; receptor agonist-loaded with 1 µM estradiol | inhibition, % at 25.6 µM | hit rate 1.3% among 86,000 | AID 633, 2007;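 active = compounds whose percent inhibition of the receptor-coactivator binding signal exceeds about 50% in the single-dose screen, limit read from the data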;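 also: 0% = receptor plus peptide wells without compound and 100% = peptide-only wells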
CD11b adhes enh – enhancers of CD11b/CD18 adhesion to fibrinogen, primary screen, K562 cells, luminescence. ATPlite luminescence. activation, % at 10 µM. hit rate 0.07% among 93,000;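 active = 10 µM primary screen giving 50% or more activity, confirmed by 40% or more on retest at that dose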
ERa SRC1 pot – enhancers of ERα–SRC-1 coactivator binding, primary screen, biochemical, TR-FRET, ERα LBD, low estradiol. AID 639, 2007. coactivator binding (% of control), % at 25.6 µM. TR-FRET ERalpha-LBD/SRC-Cy5 coactivator binding, 2 h; 100 = basal binding, no effect. hit rate 1.3% among 86,000. Estrogen receptor (Homo sapiens), P03372; in the data active = activity above about 200%;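 also: binding measured in presence of low estradiol as agonist stimulus; 0% = peptide alone without receptor and 100% = receptor with peptide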
Target sequence (P03372 whole entry, looked up, the tested form may be a part): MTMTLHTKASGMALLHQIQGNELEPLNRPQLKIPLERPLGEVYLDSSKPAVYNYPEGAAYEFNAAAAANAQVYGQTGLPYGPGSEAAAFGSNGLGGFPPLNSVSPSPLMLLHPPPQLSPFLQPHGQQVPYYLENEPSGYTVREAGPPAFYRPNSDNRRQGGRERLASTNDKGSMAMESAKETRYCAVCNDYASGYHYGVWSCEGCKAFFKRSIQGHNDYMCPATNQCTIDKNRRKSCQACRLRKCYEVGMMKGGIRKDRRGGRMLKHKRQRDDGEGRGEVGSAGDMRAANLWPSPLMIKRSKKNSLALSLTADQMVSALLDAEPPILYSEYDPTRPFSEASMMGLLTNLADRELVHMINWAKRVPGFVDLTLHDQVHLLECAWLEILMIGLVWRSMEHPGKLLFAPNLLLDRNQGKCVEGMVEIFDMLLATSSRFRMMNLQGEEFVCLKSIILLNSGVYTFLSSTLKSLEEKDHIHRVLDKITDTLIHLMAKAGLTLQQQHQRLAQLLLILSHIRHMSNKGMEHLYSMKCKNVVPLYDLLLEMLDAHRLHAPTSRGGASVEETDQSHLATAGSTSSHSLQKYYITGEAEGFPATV
ERa SRC1 inh – ERα–SRC-1 coactivator interaction inhibitors, primary screen, biochemical, TR-FRET, ERα LBD, estradiol-bound. hit rate 1.7% among 86,000. Estrogen receptor (Homo sapiens), P03372. inhibition, % at 25.6 µM. TR-FRET ER-alpha LBD / SRC-1 peptide; in the data active = inhibition above about 50%;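 also: 0% = receptor plus peptide control and 100% = peptide only without receptor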
Mac1 fbg inh – inhibitors of CD11b/CD18 adhesion to fibrinogen, primary screen, K562 cells, luminescence; inhibition, % at 10 µM; AID 1497, 2009; Integrin beta-2 (Homo sapiens) + Integrin alpha-M (Homo sapiens), P05107+P11215; ATPlite luminescence; Mn2+ added to activate the integrin; hit rate 0.54% among 93,000;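 active = primary inhibition of 50% or more at 10 µM, then 40% or more on retest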
* hit, by the source's call; · = no result shown; + = active, no number; [ ] = dose if it differs, or a comment. Only some compounds are listed: those with a hit (about 3.5% of all), similar ones and a draw of the others.

SMILES | FAK inh | ERb SRC1 inh | CD11b adhes enh | ERa SRC1 pot | ERa SRC1 inh | Mac1 fbg inh
O=C(CSc1nc2c(c(C(F)(F)F)n1)CCc1ccccc1-2)NCc1ccc(F)cc1 | 1 | 17 | · | 229* | 4 | ·
O=c1c2c3c(sc2nc2sc(CN4CCCCC4)cn12)CCCC3 | -1 | 29 | -2 | 268*[fluorescence artefact?] | 51*[fluorescence artefact?] | 3
N#Cc1c(SCC(N)=O)nc2c(c1-c1ccc(OCc3ccccc3)cc1)CCCC2 | 6 | -7 | · | +[fluorescence artefact?] | -13 | ·
Cc1ccc(S(=O)(=O)C2(C(=O)N3CCCCCC3)CC2)cc1 | -2 | 80*[fluorescence artefact?] | -4 | 108 | -17 | 33
Cc1cc(C(=O)NNC(=S)NC(=O)/C=C/c2ccccc2Cl)n[nH]1 | 0 | 13 | 1 | 78 | 19 | 65*
CCNC(=O)NC(=O)COc1ccccc1C#N | · | -24 | -1 | 332*[fluorescence artefact?] | -25 | -25
Cc1cc(C)cc(NCC(=O)Nc2c(C)cccc2C)c1 | 3 | -8 | -1 | 112 | -11 | -55
CCOCCCNC(=O)c1cc2sc(Cl)cc2n1CC | · | -22 | -3 | 98 | -43 | 10
C/C(N)=C(/C#N)C(=O)CSc1nnnn1-c1ccccc1 | 2 | 90*[fluorescence artefact?] | -2 | 7 | 85*[fluorescence artefact?] | -22
COc1ccccc1OCCC(=O)OCC(=O)Nc1ncc(Cl)cc1Cl | 8 | 40 | 0 | 48 | 54*[fluorescence artefact?] | 38
O=C(CSc1nnc(-c2cccs2)n1-c1ccccc1)NCc1ccc2c(c1)OCO2 | 0 | -2 | 0 | 120 | 2 | -7
N#C/C(=C/c1ccc(N2CCCC2)c([N+](=O)[O-])c1)c1nc2ccccc2[nH]1 | 12 | · | · | · | · | ·
COc1ccc(C(=O)c2coc3ccc(O)c(CN4CCCC4)c23)cc1 | -1 | -9 | 18 | 98 | 7 | 7
O=C(Cc1ccc(Cl)cc1)Nc1ccc2oc(-c3ccncc3)nc2c1 | -8 | 8 | 12 | 456* | 5 | 5
CCCc1cc(-n2ccnc2)n2c(nc3ccccc32)c1C#N | 4 | 41 | 2 | 105 | 66* | -5
CCCCn1c(SCC(=O)Nc2cc(NC(=O)c3ccco3)ccc2C)nc2ccccc2c1=O | 10 | 58*[fluorescence artefact?] | -2 | 122 | 75*[fluorescence artefact?] | 16
O=C(Nc1ccccc1)c1cccc(-c2nnc(-c3ccccc3)o2)c1 | -7 | 20 | 7 | 309*[fluorescence artefact?] | 7 | -34
CC(c1nnc(Sc2nnnn2-c2ccccc2)n1-c1ccc(F)cc1)N(C)C (stereo not given) | -7 | -5 | 2 | 87 | 2 | -7
O=C(c1ccc2c(c1)OCO2)[C@@H]1[C@@H]2C(=O)N(C3CCCCC3)C(=O)[C@@H]2C2c3ccccc3C=CN21 (stereo not given in full) | 9 | -2 | -4 | 102 | -10 | -3
O=C(CSc1nc2c([nH]c3ccccc32)c(=O)n1-c1ccccc1)N1CCOCC1 | · | -5 | -1 | 141 | 3 | -4
O=C(NCc1ccc2c(c1)OCO2)c1ccc(C2SCC(=O)N2Cc2ccco2)cc1 (stereo not given) | 1 | 33 | 0 | 215*[fluorescence artefact?] | 43 | 32
COc1ccc(N2CCN(c3nc4c(c(=O)n(C)c(=O)n4C)n3Cc3ccccc3)CC2)cc1 | 2 | 3 | 1 | 92 | -24 | -10
CCC(=O)Nc1nc(C)cc(SCC(=O)OC)n1 | -4 | -1 | -2 | 124 | -2 | -1
N#C/C(C(=O)c1ccccc1)=C1/SC=C(N)N1c1ccccc1 | 4 | 33 | 3 | 63 | 22 | -13
O=C(O)CCN1C(=O)/C(=C/c2ccc(-c3nc4ccccc4s3)o2)SC1=S | 2 | · | 86 | · | · | 64*
SMILES | FAK inh | ERb SRC1 inh | CD11b adhes enh | ERa SRC1 pot | ERa SRC1 inh | Mac1 fbg inh
O=C(NCCCN1CCOCC1)C1CC(=O)N(CCc2ccccc2)C1 (stereo not given) | -2 | · | -7 | · | · | -38
N#C/C(=C\c1ccc(Oc2ccc(C(F)(F)F)cc2[N+](=O)[O-])cc1)c1nc2ccccc2[nH]1 | 1 | · | 82* | · | · | 3
O=C(CCn1nnc2ccccc21)Nc1nnc(Cc2ccccc2)s1 | 10 | 20 | 2 | 94 | 48 | -4
COc1cccc(-c2nnn(CCc3nn[nH]n3)n2)c1 | -1 | -7 | · | 87 | -3 | ·
Cc1cc(C)c2cc(CN(CCO)C(=O)Nc3ccc(Cl)cc3)c(=O)[nH]c2c1 | · | -13 | -2 | 232* | -19 | 28
Oc1ccc(-c2nc(-c3ccc(O)c(O)c3)cs2)cc1 | · | 82* | -1 | 19 | 68*[fluorescence artefact?] | -5
O=C(Nc1ccc(OC(F)(F)F)cc1)Nc1cccc([N+](=O)[O-])c1 | · | · | -10 | · | · | 100
COc1ccc(CC(=O)OCC(=O)Nc2ncc(Cl)cc2Cl)cc1OC | -1 | -4 | -4 | 99 | -2 | 3
CC1CCN(C(=O)CCc2ccc(S(=O)(=O)NC(C)C)cc2)CC1 | 0 | 1 | 0 | 106 | 5 | -5
COc1ccc(-c2cn3c(C)c(C(=O)Nc4ccncc4)sc3n2)cc1 | 18 | -2 | 1 | 345* | -3 | 8
CCCS(=O)(=O)c1nc(S(=O)(=O)c2ccc(C)cc2)c(NCc2ccc3c(c2)OCO3)s1 | · | · | 2 | · | · | 2
Cc1cc(C(=O)O)c(C)n1-c1ccccc1 | -3 | · | -2 | · | · | -14
N#CCSc1ncnc2sc3c(c12)CCC3 | 3 | 44 | -2 | 75 | 42 | -16
O=C(COc1ccc(F)c(Cl)c1)c1ccc[nH]1 | -1 | 45 | 4 | 40 | 66*[fluorescence artefact?] | 38
CCN(CC)C1=CC(=O)OC12CCCCC2 | -1 | 62* | -1 | 72 | -37 | 21
CC(C)OC(=O)c1c2nc3ccccc3nc2n2c1[nH]c(=O)c1ccccc12 | 0 | 15 | 44 | 176 | 15 | 23
COC(=O)CCC(=O)COc1ccccc1C#N | 2 | -22 | 2 | 96 | -40 | 1
CC(C)(C)C(=O)NC(=S)Nc1ccccc1F | -1 | · | -3 | · | · | 0
C1=CC2c3ccccc3NC(c3ccncc3)C2C1 (stereo not given) | -1 | 40 | 28 | 39 | 40 | -6
O=C1C2C3C=CC(CC3)C2C(=O)N1c1ccc2c(c1)OCO2 (stereo not given) | -2 | 15 | · | 95 | 12 | ·
O=C(CSc1nc(-c2ccccc2Cl)ns1)NCc1ccco1 | -3 | 0 | · | 98 | -8 | ·
O=C(Nc1cccc(Cl)c1)NC1CCCCC1 | 2 | · | -3 | · | · | -4
CCn1nnc(NC(=O)CSc2ccc(Cl)cc2)n1 | · | 82* | 1 | 29 | 90* | -13
CCN(CC)C(=O)CSc1ncnc2c(-c3cccs3)nsc12 | 3 | 51*[fluorescence artefact?] | 0 | 177 | 51*[fluorescence artefact?] | 5

Bioassay records as filed in PubChem BioAssay.
